Out of some 360,000 compounds screened, about 4,500 (1.2%) were called active. The entries come from a sample that favours actives as a whole. A number with no mark means an inactive call. Rule as the data show it: active = inhibition above about 30%; inactive = the rest.

The nature of the assay: GDH-TPI coupling enzyme inhibitors, primary screen, artefact control for M. tuberculosis FBA inhibitor project, biochemical, absorbance, full deck (AID 588335).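 Also: 0% = DMSO wells and 100% = wells lacking the enzyme.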 To be noted: GDH-TPI coupled enzyme counterscreen, NADH absorbance; at 4.8 µM; active compounds read high. For orientation: The purpose of a counterscreen is to sort out artefacts and off-target activity.
In the case of `CCC(C)(C)c1ccc(Oc2ccc(NC(=O)COC(=O)C3=COCCO3)cc2)cc1`, the inhibition (in general, the relative decrease from the control value, in per cent) was -7.05%.

On to `CN1CCN(C(=O)/C(=C\c2ccc3c(c2)OCO3)NC(=O)c2cccs2)CC1`, for which the inhibition was 13.8%.

On to `Cc1cc(=O)[nH]c(N/N=C/c2c(C)nn(-c3ccccc3Cl)c2Cl)n1`, for which the inhibition was 3.41%.

Take `Cc1ccc(C(=O)Nc2nnc(-c3ccncc3)s2)o1`: the inhibition was 36.5% (active).

As to `Cc1cc(C(=O)N/N=C/c2ccc(O)c([N+](=O)[O-])c2)c(C)n1-c1ccc(F)cc1`, the inhibition is 51.7% (active).

As for `Cc1ccccc1C(CC(=O)c1cccs1)C(C#N)C#N` (stereo unspecified), the inhibition is 0%.

On to `CC(C(=O)Nc1ccc(F)c(F)c1F)N1CCCCCC1` (stereo unspecified), for which the inhibition is -6.72%.

On to `Cc1ccc(S(=O)(=O)N2CCCCC2)cc1C(=O)N1CCN(CCO)CC1`, for which the inhibition is -15.1%.

Turning to `Cc1ccc(C(=O)N/C(=C\c2cn(C)c3ccccc23)C(=O)N2CCN(C)CC2)cc1`, the inhibition was 18.5%.

Take `Cc1ccc(/C=N/NC(=O)COc2ccccc2-c2ccccc2)cc1`: the inhibition is 5.68%.

`Cc1ccc(C(=O)/C=C/Nc2ccc(S(=O)(=O)Nc3onc(C)c3C)cc2)cc1`: the inhibition was 21.6%.

On to `Cc1cc(C)cc(C(=O)NCC(=O)OCC(=O)N2CCCCC2)c1`, for which the inhibition was -3.76%.

Turning to `COc1ccc(/C=C/C(=O)c2cc(Br)ccc(=O)c2O)cc1`, the inhibition is 55.6% (active).

As for `CCOC(=O)C1(Cc2ccccc2C)CCCN(C(=O)c2ccc(COC)o2)C1` (stereo unspecified), the inhibition is 6.53%.

As to `CCOc1ccc(C(=O)NCC(=O)N2CCCCCCC2)cc1OCC`, the inhibition is -2.14%.

For the molecule `C=CCSC(CC)(CC)C(N)=O`, the inhibition was 3.59%.

Regarding `Cc1ccccc1NC(=O)Cc1nc(COC(=O)C(C)(C)Oc2ccc(Cl)cc2)cs1`, the inhibition is -5.31%.

As to `COc1ccc([C@H]2CC(=O)C=C(/C=C/c3ccc(Cl)cc3)C2)cc1`, the inhibition was 2.59%.

On to `CCOc1ccc(/C=N\NC(=O)c2c(C)nc3cc(C)ccn23)cc1`, for which the inhibition was 21.5%.

On to `COc1ccccc1C1=CC(=O)CCC1`, for which the inhibition was 10.9%.

Take `COc1ccc(C(=O)COC(=O)c2nn(C)c(=O)c3ccccc23)c(OC)c1`: the inhibition is -0.9%.

For `CC(C)N=C1CCCC1C(=S)SSC(=S)C1CCCC1=NC(C)C` (stereo unspecified), the inhibition is 32.4% (active).

Consider `CC(C)CC1C(=O)N(Cc2cn(Cc3ccco3)nn2)CCS(=O)(=O)N1Cc1ccc(-c2ccc(Cl)c(Cl)c2)cc1` (stereo unspecified), for which the inhibition was -1.42%.

For `Cc1csc(=O)n1CC(=O)Nc1ccc(S(C)(=O)=O)cc1`, the inhibition is -3.52%.

As to `CC(=O)c1sc(NC(=O)c2ccc(C)cc2)nc1C`, the inhibition was 31.3% (active).

As to `CCCCNC(=O)CSc1nc2n[nH]c(C)c2c(=N)n1-c1cccc(Cl)c1C`, the inhibition was 33.5% (active).

As to `COc1ccc(C(=O)CSc2n[nH]c(N)n2)cc1`, the inhibition was 4%.

`C=CCCC(=O)Nc1nc(C)c(-c2csc(Nc3ccc(Cl)cc3)n2)s1`: the inhibition was 16.8%.

Regarding `COc1ccc(CN2CCCCC2C)cc1OC` (stereo unspecified), the inhibition was 7.17%.

As for `O=C(Cc1ccsc1)N1CCN(S(=O)(=O)c2cc(C(F)(F)F)cc(C(F)(F)F)c2)CC1`, the inhibition is 6.47%.

Consider `N#CC1=C(N)N(c2ccc(F)cc2)C(=O)C1`, for which the inhibition was 4.15%.

For the molecule `O=C1N=C(N2CCc3ccccc3C2)S/C1=C\c1ccc(O)cc1`, the inhibition is 33.1% (active).

On to `Cc1cc(/C=N/n2cnnc2)c(C)n1-c1ccc2ncccc2c1`, for which the inhibition is 15%.

As to `O=C(CN1CCN(S(=O)(=O)c2cc(Cl)ccc2Cl)CC1)c1ccc(O)c(O)c1`, the inhibition is 18.1%.

As for `CCN1C(=O)[C@H]2[C@@H](c3ccc(SC4CCCCC4)c(OC)c3)N[C@@](Cc3ccccc3)(C(=O)OC)[C@H]2C1=O`, the inhibition is 9.48%.

As to `CCN1C(=NCCc2cccnc2)N[C@@H](c2ccccc2)[C@H](C(=O)OC)[C@H]1C`, the inhibition is -8.4%.

As to `O=C(Oc1cccc(NC2=NS(=O)(=O)c3ccccc32)c1)c1ccncc1`, the inhibition was 0.95%.

Regarding `CC(CO)(CO)NC(=O)c1ccc(=O)[nH]n1`, the inhibition is 8.64%.

On to `C=CCn1c(=NC(=O)c2cccs2)sc2cc(NC(C)=O)ccc21`, for which the inhibition was 31.8% (active).

Turning to `O=C1N/C(=N\N=C\c2ccco2)SC1Cc1ccc(F)cc1` (stereo unspecified), the inhibition was 34.3% (active).

Take `CN(CC1CCCO1)S(=O)(=O)c1ccc(C(=O)Nc2ccc(F)cc2)cc1` (stereo unspecified): the inhibition was 4.12%.

Consider `CCOc1ccc(NC(=O)CSc2nc3ccccc3c(=O)n2Cc2cccs2)cc1`, for which the inhibition is 6.55%.

Turning to `C/C(=C\C(=O)c1ccccc1)Nc1cccc(O)c1`, the inhibition is 8.48%.

In the case of `CCCc1ccc(-c2c(C)sc(NC(=O)c3ccnn3C)c2C#N)cc1`, the inhibition is 17.4%.

Regarding `CCCCc1cc(=O)oc2cc(C)cc(OCc3nn[nH]n3)c12`, the inhibition was 22%.

With `COCCCNC(=S)N(Cc1ccccc1)Cc1ccc(F)cc1`, the inhibition was -5.1%.

`CN(C(=O)CN1C(=O)S/C(=C\c2ccccc2F)C1=O)C1CCS(=O)(=O)C1` (stereo unspecified): the inhibition was 9.17%.

As for `CN1CCN(C(=O)CCc2ncc(C(F)(F)F)cc2Cl)CC1`, the inhibition was -4.79%.

As to `COc1ccc(CNC(=O)C[C@H]2C[C@H](C(=O)N3CCOCC3)[C@@]3(CCC4CCCC4)c4[nH]c5ccc(Cl)cc5c4CCN3C2=O)cc1OC`, the inhibition is -3.13%.

Consider `O=C(CN1C(=O)S/C(=C\c2ccccc2Cl)C1=O)NC1C=CS(=O)(=O)C1` (stereo unspecified), for which the inhibition is 35.4% (active).

For the molecule `CCOc1ccc(/C=C(/NC(=O)c2ccccc2)C(=O)NCCC(=O)O)cc1`, the inhibition was 0.32%.

For the molecule `CCN(/N=C/c1ccc(N(C)C)cc1)c1nc2ccccc2[nH]1`, the inhibition was 31.3% (active).

Take `Cc1ccc(C(=O)N/C(=C/c2cccnc2)C(=O)O)cc1`: the inhibition was 1.45%.

`CC(=O)N1CCc2cc(Br)cc(S(=O)(=O)CCC(=O)Nc3c(C)n(C)n(-c4ccccc4)c3=O)c21`: the inhibition was 0%.

`Cc1ccccc1C(=O)Nc1ccccc1Sc1ccccc1`: the inhibition was -10.9%.

Turning to `CCOC(=O)c1c(/N=C/c2cc(C)ccc2O)sc2c1CCC2`, the inhibition was 9.89%.

With `CCOC(=O)c1c(N)sc2c1CCCC2=O`, the inhibition was 36% (active).

`COCCN(CCOC)S(=O)(=O)c1ccc(C(=O)Nc2nc3c(s2)CCc2ccccc2-3)cc1`: the inhibition was 9.74%.

Consider `COc1ccc(S(=O)(=O)NC(C)C(=O)NCc2ccncc2)cc1Cl` (stereo unspecified), for which the inhibition is -4.46%.

Regarding `O=C(N/N=C/c1c(O)n(C2CC2)c(=S)[nH]c1=O)c1ccccc1Cl`, the inhibition is 40.6% (active).

With `CC(=O)c1ccc(N2CCN(C(=O)CCNC(=O)Cn3ccc4ccccc4c3=O)CC2)cc1`, the inhibition is 34.2% (active).

`COC(=O)Cn1c(=NC(=O)CSCC(=O)Nc2cc(C)on2)sc2ccccc21`: the inhibition was 3.99%.

`C=C1C2C[C@H](O)C(C)(C)[C@@]2(O)[C@H](O)C[C@]23C[C@@](C)(O)[C@H](CC[C@H]12)[C@H]3O` (stereo partly specified): the inhibition was 5.18%.

Regarding `COc1cccc(NC(=O)COC(=O)/C=C/c2ccco2)c1`, the inhibition is 6.67%.

With `CC(C)Oc1ccc(C2NC(=O)NC2=O)cc1` (stereo unspecified), the inhibition was 1.41%.

Turning to `O=C(NN=Cc1ccc(N2CCOCC2)cc1)c1cc2ccccc2cc1O`, the inhibition is 50.6% (active).

Consider `COc1ccc(NC(=O)NCCN2CCN(c3ccc(C)cc3)CC2)c(Cl)c1`, for which the inhibition is 32.2% (active).

On to `c1ccc(-n2nnnc2N2CCOCC2)cc1`, for which the inhibition is 2.54%.

For the molecule `O=C(CNC(=O)C1COc2ccccc2O1)N/N=C/c1cc(Br)c(O)c(Br)c1` (stereo unspecified), the inhibition is 33.5% (active).

Turning to `CCN(C(=O)COC(=O)c1cc(S(=O)(=O)N2CCc3ccccc32)ccc1OC)C1CCS(=O)(=O)C1` (stereo unspecified), the inhibition was -2.55%.

For the molecule `O=C(CSc1nc(-c2ccco2)cc(C(F)(F)F)n1)N1CCc2ccccc2C1`, the inhibition is 10.9%.

As to `O=C(COC(=O)COc1cc(Cl)c(Cl)cc1Cl)NC1CC1`, the inhibition was 7.02%.

Turning to `O=C(OCCN1C(=O)c2ccccc2C1=O)[C@@H]1CC(O)CN1S(=O)(=O)c1ccccc1[N+](=O)[O-]` (stereo partly specified), the inhibition is 3.16%.

Turning to `CC1(C(=O)NS(=O)(=O)c2cccc(F)c2)CCN1C(=O)Cc1ccc(Cl)cc1Cl` (stereo unspecified), the inhibition is 1.79%.

`COC(=O)C(c1ccccc1)N1CCCCCC1` (stereo unspecified): the inhibition was -4.27%.

On to `O=C1C(=O)N(CCN2CCOCC2)C(c2cccc(Cl)c2)/C1=C(/O)c1ccc2c(c1)OCO2` (stereo unspecified), for which the inhibition was 17.7%.

In the case of `COC(=O)c1sc(NC(=O)COC(=O)C2CCC2)c(C(=O)OC)c1C`, the inhibition is -0.7%.

Turning to `Cc1ccc(Cl)cc1NC(=S)N(CCN(C)C)Cc1cccs1`, the inhibition was -1.86%.

Consider `COc1ccc(-c2ccc(Nc3ccc(S(=O)(=O)N4CCCC4)cc3)nn2)cc1OC`, for which the inhibition was 50.4% (active).

For the molecule `O=C(/C=C/c1ccc2c(c1)OCCO2)c1ccc(O)cc1`, the inhibition is 37.5% (active).

`CC(=O)Nc1ccc(S(=O)(=O)NCC(=O)OCC(=O)c2ccc[nH]2)cc1`: the inhibition was 4.57%.

With `COc1ccc(O)c(C(=O)c2cnc3onc(C(C)C)c3c2)c1`, the inhibition was 5.83%.

As to `CN1CCN(C(=O)c2ccc(-c3ccc(Br)cc3)o2)CC1`, the inhibition is 3.5%.

With `CCN(CC(=O)NC(=O)NCc1ccccc1)Cc1nc2ccccc2c(=O)[nH]1`, the inhibition is -1.22%.

Take `CCN(CC)CCNc1nc(-c2ccc(OC(F)F)cc2)c(C)s1`: the inhibition is 2.11%.

With `Cc1cc(=O)oc2c3c(cc(OCC(=O)NCc4ccccn4)c12)OC(C)(C)CC3`, the inhibition is 18.6%.

As to `CC(C)CNC(=O)C(=O)NCC(c1ccc2c(c1)OCO2)N1CCOCC1` (stereo unspecified), the inhibition was -0.84%.

Take `Cc1[nH]c(=O)c(C(=O)/C=C/c2ccccc2)c2c1CCCC2`: the inhibition was 12.9%.

In the case of `COc1ccc(C(=O)Nc2ccc(C3(C#N)CCCC3)cc2)cc1OC`, the inhibition was 9.36%.

Regarding `COc1ccc2[nH]c(=O)c(CNc3ccc(C)c(C)c3)cc2c1`, the inhibition was 7.26%.

For the molecule `COc1ccc(CCC(=O)N2CCN(S(=O)(=O)c3ccc(OC)cc3)CC2)cc1`, the inhibition was 1.81%.

Source of the values: PubChem BioAssay AID588335 (The Scripps Research Institute Molecular Screening Center, 2011).
